For 18 compounds, outcome and AC50 results are on record in PubChem BioAssay (EPA / NIEHS).

The nature of assay [1]: ATG_XTT_Cytotoxicity: Cytotoxicity Assessment in the Attagene TRANS-FACTORIAL HepG2 Assay (AID 2283584).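 As to AC50: XTT signal for cell number as viability in transfected HepG2 cells; cells exposed to compound for 24 h before reading; active means loss of viability signal versus DMSO baseline.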 In short, it runs like this: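 24 h chemical exposure of reporter-transfected HepG2; XTT signal loss vs DMSO indicates cytotoxicity.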
A short description of assay [2]: TOX21_p53_BLA_p2_viability: Viability Assessment in the Tox21 HCT-116 p53 Agonism Beta-lactamase Assay, Phase 2 (AID 2283591).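 Also: compound exposure lasted 16 h at 37 °C; actives lower the ATP signal meaning cytotoxicity.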 In short, it runs like this:
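Cytotoxicity readout: CellTiter-Glo ATP luminescence, 30 min at room temperature, after the beta-lactamase read. Cells were HCT116 exposed 16 h at 37C to compounds pin-transferred at 217-fold dilution from DMSO stocks.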

Several values for one entry are separate records, joined by “and”; a condition that tells them apart may be missing. Equal values may be shown once. Inconclusive results are not listed. Some structures have more than one record in an assay (separate samples or runs), and their calls can disagree. Activity calls are given as the source filed them. The calls were made as follows: active = hit-call score of the fitted dose curve at least 0.9, where 1 is the maximum; inconclusive = response in the unintended direction; inactive = score below 0.9.

With `Brc1ccc(Br)cc1`, the outcome in assay [1] and in assay [2] was inactive.
For `O=[N+]([O-])c1c2ccccc2cc2ccccc12`, the compound was classed as inactive in assay [1] and in assay [2].
For `CCC(C)(C#N)N=NC(C)(C#N)CC` (stereo not given), the compound was called inactive in assay [1] and in assay [2].
One may read the AC50 as the concentration at which the activity in the assay is half-maximal. As for `COP(=S)(OC)Oc1cc(Cl)c(I)cc1Cl`, in assay [1], the AC50 is 157 µM (active). Further, the compound was called inactive in assay [2].
As for `Cc1cccc(N=Nc2ccc(N(C)C)cc2)c1`, in assay [2], the result was inactive.
For `O=S1(=O)OC(c2cc(Br)c(O)c(Br)c2)(c2cc(Br)c(O)c(Br)c2)c2ccccc21`, the compound was called inactive in assay [1] and in assay [2].
Take `O=C(NC(=O)c1c(F)cccc1F)Nc1cc(Cl)c(F)c(Cl)c1F`: in assay [2], the compound was classed as inactive.
With `CCCCC(CC)C(=O)Cl` (stereo not given), the call in assay [2] was inactive.
For `BrCCCCBr`, the result in assay [1] and in assay [2] was inactive.
`O=NN1CCCCCC1`: the call in assay [2] was inactive.
The same measure, in the same setting: the value for `c1ccc2c(c1)Oc1ccccc1O2` was “inactive”.
The same measure, in the same setting: the entry for `C=C(C)C(=O)OCC(CC)CCCC` (stereo not given) is “inactive”.
Regarding `N#CCC#N`, the compound was classed as inactive in assay [1] and in assay [2].
Consider `O=C(Nc1ccc(Br)cc1)c1cc(Br)cc(Br)c1O`, for which, in assay [1], the call was inactive. In addition, in assay [2], the AC50 is 391 nM (active) and the compound was called inactive.
For `O=[N+]([O-])c1cc([As](=O)(O)O)ccc1O`, the compound was called inactive in assay [2].
As for `CC(C)CC(C)(c1ccc(O)cc1)c1ccc(O)cc1`, the AC50 in assay [1] was 25.9 µM (active); in assay [2] it was 23.7 µM (active) and 75.4 µM (active).
For the compound `CC(C)C(C)(N)C#N` (stereo not given), the compound was called inactive in assay [2].
`O=c1oc2ccccc2c(O)c1C(CC(O)c1ccc(-c2ccc(Br)cc2)cc1)c1ccccc1` (stereo not given): the call in assay [1] was inactive. In assay [2], the AC50 was 6090 nM (active) and the compound was called inactive.
